Experimental data: PubChem BioAssay (NCATS)
Results filed as inconclusive are left out. Entries that show only a call come without a potency. The source made the active and inactive calls. Unless noted, the call rests on the fitted dose curve; in most records, active means well fitted curve in the direction sought with a large enough effect; inconclusive means small, poorly fitted or top-dose-only effect, or another doubt; inactive means no such curve, though single readings can be large; an effect the other way counts as inactive or inconclusive.

What was measured:
[1] = Primary fluorescence-based thiol-reactive (MSTI) qHTS assay for identification of artifact compounds. (AID 1845221);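 further: thiol-reactive compounds lower the probe fluorescence signal; nearly all actives have a fitted effect of over 65% in size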
How it was run: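 Thiol-reactive compounds detected by quenching of 4 uM MSTI fluorescence (525/598 nm) after 1 h room-temperature dark incubation in PBS pH 7.4, 2% DMSO. qHTS titration; percent inhibition Hill-fitted against Acetyl-MSTI/MSTI controls.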

C33A = experiment: Primary qHTS to identify gynecologic anti-cancer compounds using libraries of approved drugs and bioactive compounds (AID 1345084); details: Gynecologic cancer cell panel viability, ATPlite luminescence, 48 h; series mostly up to 57.5 µM; further: nearly all actives have a fitted effect of over 55% in size; further: potency means the concentration at half of the fitted maximal effect
How it was run: (§1)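 Five-point cytotoxicity, 48 h drug exposure at 37 C, 5% CO2, on cells seeded 16 h beforehand. ATP content read by ATPlite luminescence.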

CASKI = experiment: as above; details: Gynecologic cancer cell panel viability, ATPlite luminescence, 48 h; series mostly up to 57.5 µM
How it was run: as §1

PA-1 = experiment: as above; details: Gynecologic cancer cell panel viability, ATPlite luminescence, 48 h; series mostly up to 57.5 µM
How it was run: as §1

SKOV3 = experiment: as above; details: Gynecologic cancer cell panel viability, ATPlite luminescence, 48 h; series mostly up to 57.5 µM
How it was run: as §1

[2] = qHTS Assay for Identifying Gametocytocidal Compounds (AID 743244);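 further: actives lower the fluorescent signal which means gametocytes are killed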; details: P. falciparum 3D7 stage III-V gametocytes, alamarBlue, 72 h; max response: stronger effect = lower value
How it was run: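 Viability read-out was resazurin reduction (alamarBlue, 24 h) measured at Ex 525/Em 598 nm. Beforehand, late-stage (III-V) 3D7 P. falciparum gametocytes at 20,000 cells/well were incubated with compound 72 h at 37C under 5% CO2.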

[3] = qHTS to identify inhibitors of the type 1 interferon - major histocompatibility complex class I in skeletal muscle: primary screen against the NCATS Mechanism Interrogation Plate v5.0 (MIPE) Libary (AID 1347411); further: nearly all actives have a fitted effect of over 65% in size; further: potency means the concentration at half of the fitted maximal effect
How it was run: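 Immortalized human C25cl48 myoblasts with HiBit knocked into endogenous HLA-B*08:01 were stimulated with 4.0 ng/ml IFN-beta and exposed to compounds (11-point 1:3 titration, top 46 uM final) for 24 hrs at 37 C; HiBiT lytic luminescence measured.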

[4] = test system: Zika virus NS2B-NS3 protease (unlinked complex); experiment: Primary screen GU Rhodamine qHTS for Zika virus inhibitors: Unlinked NS2B-NS3 protease assay (AID 1347159); further: nearly all actives have a fitted effect of over 60% in size; further: potency means the concentration at half of the fitted maximal effect
How it was run: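 A qHTS format was used, with compound concentrations ranging up to 114 microM. Each compound was preincubated with 25 nM NS2B-NS3 protease, and the substrate was then added at 1.5 microM. Curves were fitted with a 4-parameter Hill model.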

[5] = target: Cytochrome P450 2D6 (Homo sapiens) (UniProt P10635); experiment: Cytochrome P450 family 2 subfamily D member 6 (CYP2D6) small molecule antagonists: luciferase biochemical (cell-free) qHTS assay (AID 1645840; active means well fitted curve in the direction sought with a large enough effect in the repeat runs; an effect the other way counts as inactive or inconclusive; further: potency means the concentration at half of the fitted maximal effect; nearly all actives have a fitted effect of over 55% in size)
How it was run: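 P450-Glo luminescent screen: recombinant CYP2D6 enzyme–proluciferin substrate mix preincubated with compound 10 min at room temperature, then NADPH regeneration added for 1 h at room temperature. Detection reagent added for 20 min; luciferin light read as relative luminescence units.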

[6] = target: Catechol O-methyltransferase (Homo sapiens) (UniProt P21964); experiment: Confirmatory Screen for Target Class Profiling of Small Molecule Inhibitors of Methyltransferases (AID 1745852); details: MTase-Glo luminescence, SAH detection, recombinant enzyme; measured here: COMT max response; stronger effect = lower value
[7] = target: Guanidinoacetate N-methyltransferase (Homo sapiens) (UniProt Q14353); experiment: as above; details: activity change, negative = inhibition: at 57.3 µM (top of the series) unless noted
[8] = target: Nicotinamide N-methyltransferase (Homo sapiens) (UniProt P40261); experiment: as above; details: MTase-Glo luminescence, SAH detection, recombinant enzyme; measured here: NNMT max response; stronger effect = lower value
[9] = target: Phenylethanolamine N-methyltransferase (Homo sapiens) (UniProt P11086); experiment: as above; details: MTase-Glo luminescence, SAH detection, recombinant enzyme; measured here: PNMT max response; stronger effect = lower value
[10] = target: Cytochrome P450 2C9 (Homo sapiens) (UniProt P11712); experiment: Cytochrome P450 family 2 subfamily C member 9 (CYP2C9) small molecule antagonists: luciferase biochemical (cell-free) qHTS assay (AID 1645842; active means well fitted curve in the direction sought with a large enough effect in the repeat runs; an effect the other way counts as inactive or inconclusive; further: nearly all actives have a fitted effect of over 55% in size; further: potency means the concentration at half of the fitted maximal effect)
How it was run: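 Luminescence, after 20 min with luciferin detection reagent, reflected CYP2C9 turnover during a 1 h NADPH-driven reaction at 37C. Enzyme-substrate mix contained 0.4% bovine serum albumin and was preincubated with compound 10 min at room temperature.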

CAOV3 = experiment: Primary qHTS to identify gynecologic anti-cancer compounds using libraries of approved drugs and bioactive compounds (AID 1345084); details: Gynecologic cancer cell panel viability, ATPlite luminescence, 48 h; series mostly up to 57.5 µM; further: nearly all actives have a fitted effect of over 55% in size; further: potency means the concentration at half of the fitted maximal effect
How it was run: as §1

Cytochrome P450 2D6 (Homo sapiens), sequence (P10635 whole entry, looked up): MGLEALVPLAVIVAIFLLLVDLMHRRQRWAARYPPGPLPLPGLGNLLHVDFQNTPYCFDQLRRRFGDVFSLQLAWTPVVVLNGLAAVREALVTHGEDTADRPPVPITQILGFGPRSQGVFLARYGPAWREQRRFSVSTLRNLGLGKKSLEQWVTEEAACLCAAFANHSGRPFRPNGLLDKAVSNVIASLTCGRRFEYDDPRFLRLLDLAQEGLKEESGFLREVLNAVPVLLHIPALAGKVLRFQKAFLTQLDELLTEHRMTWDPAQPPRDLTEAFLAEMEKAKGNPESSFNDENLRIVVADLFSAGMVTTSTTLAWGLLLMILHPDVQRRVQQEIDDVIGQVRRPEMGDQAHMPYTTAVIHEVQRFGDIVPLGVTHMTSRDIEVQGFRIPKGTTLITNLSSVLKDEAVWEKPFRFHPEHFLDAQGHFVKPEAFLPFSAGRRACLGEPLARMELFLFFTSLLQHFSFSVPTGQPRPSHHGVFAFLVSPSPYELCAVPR
Cytochrome P450 2C9 (Homo sapiens), sequence (P11712 whole entry, looked up): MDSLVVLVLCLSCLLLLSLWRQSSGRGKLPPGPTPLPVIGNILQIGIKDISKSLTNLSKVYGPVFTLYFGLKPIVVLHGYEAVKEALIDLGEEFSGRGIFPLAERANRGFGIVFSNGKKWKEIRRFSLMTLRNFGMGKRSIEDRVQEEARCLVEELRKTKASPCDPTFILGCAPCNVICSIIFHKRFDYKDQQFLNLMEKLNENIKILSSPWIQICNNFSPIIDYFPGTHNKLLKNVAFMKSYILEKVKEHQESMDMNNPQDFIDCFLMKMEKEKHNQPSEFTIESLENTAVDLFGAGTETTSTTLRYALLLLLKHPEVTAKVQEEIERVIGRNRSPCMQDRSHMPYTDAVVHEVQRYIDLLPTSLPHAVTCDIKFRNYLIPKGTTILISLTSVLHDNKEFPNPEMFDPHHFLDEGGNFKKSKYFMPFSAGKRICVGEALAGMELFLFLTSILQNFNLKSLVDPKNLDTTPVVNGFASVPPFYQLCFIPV
Catechol O-methyltransferase (Homo sapiens), sequence (P21964 whole entry, looked up): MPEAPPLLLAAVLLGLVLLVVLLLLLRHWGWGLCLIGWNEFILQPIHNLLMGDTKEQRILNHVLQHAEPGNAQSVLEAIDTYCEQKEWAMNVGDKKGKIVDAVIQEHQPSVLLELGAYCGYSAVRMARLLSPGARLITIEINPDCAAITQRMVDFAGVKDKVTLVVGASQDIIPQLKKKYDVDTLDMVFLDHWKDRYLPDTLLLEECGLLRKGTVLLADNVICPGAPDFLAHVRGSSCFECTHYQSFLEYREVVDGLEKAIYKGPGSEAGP
Nicotinamide N-methyltransferase (Homo sapiens), sequence (P40261 whole entry, looked up): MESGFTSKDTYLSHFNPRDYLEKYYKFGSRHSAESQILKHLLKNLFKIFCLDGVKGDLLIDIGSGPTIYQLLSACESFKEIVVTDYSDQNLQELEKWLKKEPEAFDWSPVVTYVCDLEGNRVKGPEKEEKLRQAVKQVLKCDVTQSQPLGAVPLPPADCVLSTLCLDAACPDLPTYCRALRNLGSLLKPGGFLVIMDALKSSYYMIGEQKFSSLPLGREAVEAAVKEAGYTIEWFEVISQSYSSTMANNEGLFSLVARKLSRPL
Phenylethanolamine N-methyltransferase (Homo sapiens), sequence (P11086 whole entry, looked up): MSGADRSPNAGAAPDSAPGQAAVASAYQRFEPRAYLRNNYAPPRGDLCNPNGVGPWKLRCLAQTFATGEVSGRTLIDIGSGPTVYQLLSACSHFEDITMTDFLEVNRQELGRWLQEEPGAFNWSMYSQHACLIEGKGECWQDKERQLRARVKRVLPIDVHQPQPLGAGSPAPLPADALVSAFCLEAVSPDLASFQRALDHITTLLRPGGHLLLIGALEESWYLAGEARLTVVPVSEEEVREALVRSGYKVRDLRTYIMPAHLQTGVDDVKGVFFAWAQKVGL

Structure (SMILES): CC(CCC1(O)OC2CC3C4CC=C5CC(O[C@@H]6O[C@H](CO)[C@@H](O[C@@H]7O[C@H](CO)[C@@H](O)[C@H](O)[C@H]7O)[C@H](O)[C@H]6O[C@@H]6O[C@@H](C)[C@H](O)[C@@H](O)[C@H]6O)CCC5(C)C4CCC3(C)C2C1C)CO[C@@H]1O[C@H](CO)[C@@H](O)[C@H](O)[C@H]1O (stereo partly drawn)
- activity change, negative = thiol reactive [1]: 204% [at 11.5 µM] (inactive)
- activity change, negative = cytotoxicity (C33A): 1.45% [at 11.6 µM] (inactive)
- activity change, negative = cytotoxicity (CASKI): 1.26% [at 11.6 µM] (inactive)
- activity change, negative = cytotoxicity (PA-1): 4.42% [at 11.6 µM] (inactive)
- activity change, negative = cytotoxicity (SKOV3): -2.2% [at 11.6 µM] (inactive)

Structure (SMILES): N#C[C@@H]1C[C@@H]2C[C@@H]2N1C(=O)[C@@H](N)C12CC3CC(CC(O)(C3)C1)C2
- max response [2]: -8.8% (inactive)
- Potency [3]: inactive
- Potency [1]: inactive
- Potency (C33A): inactive
- Potency (CASKI): inactive
- Potency (PA-1): inactive
- Potency (SKOV3): inactive

Structure (SMILES): CCOC(=O)CCC(=O)O[C@H]1[C@H](O[C@@H]2[C@@H](C)[C@H](O[C@H]3C[C@@](C)(OC)[C@@H](O)[C@H](C)O3)[C@@H](C)C(=O)O[C@H](CC)[C@@](C)(O)[C@H](O)[C@@H](C)C(=O)[C@H](C)CC2(C)O)O[C@H](C)C[C@@H]1N(C)C (stereo partly drawn)
- Potency [4]: inactive
- Potency [1]: inactive
- Potency (C33A): inactive
- Potency (CASKI): inactive
- Potency (PA-1): inactive
- Potency (SKOV3): inactive

Structure (SMILES): C=C1C(=O)O[C@@H]2C[C@@H](C)[C@]34C[C@]5(C(=O)O[C@H]6CC(C)=C([C@H](C)CCCO)[C@H](OC(=O)C(C)CC)[C@H]65)[C@@H](C(C)=C3C[C@@H]12)[C@H]4OC(C)=O (stereo partly drawn)
- Potency [4]: inactive
- Potency (C33A): inactive
- Potency (CASKI): inactive
- Potency (SKOV3): inactive

Structure (SMILES): COc1ccc(-c2c(C)c(C(=O)NN3CCCCC3)nn2-c2ccc(Cl)cc2Cl)cc1
- Potency [1]: inactive
- Potency (C33A): inactive
- Potency (CASKI): inactive
- Potency (PA-1): inactive
- Potency (SKOV3): inactive

Structure (SMILES): COc1ccc(NS(=O)(=O)c2sc3ccc(Cl)cc3c2C)cc1N1CCNCC1
- Potency [4]: inactive
- Potency [5]: 23.9 µM (active)
- Potency (C33A): inactive
- Potency (CASKI): inactive
- Potency (PA-1): inactive
- Potency (SKOV3): inactive

Structure (SMILES): CN([C@H]1c2cc(OCCCC(F)(F)F)ccc2OC(C)(C)[C@@H]1O)S(C)(=O)=O
- Potency [1]: inactive
- Potency (C33A): inactive
- Potency (CASKI): inactive
- Potency (PA-1): inactive

Structure (SMILES): CN(C)CCCCCCNC(=O)c1cccc(-c2cc(O)c3ncccc3c2)c1
- activity [6]: -95.5%
- activity change, negative = inhibition [7]: 6.43%
- activity [8]: -1.3%
- activity [9]: 4.93%
- Potency (SKOV3): inactive

Structure (SMILES): C[C@@H]1CCNC(=O)c2cc3ccc(C(=O)Nc4nc5ccccc5n4CCCN(C)C)cc3n21
- Potency [4]: inactive
- Potency [10]: inactive
- Potency [1]: inactive
- Potency (CAOV3): 25.1 µM (active)
- Potency (PA-1): inactive

Structure (SMILES): N#Cc1ccc2c(c1)CCN(CCC1CCC(NC(=O)c3ccnc4ccccc34)CC1)C2 (stereo not drawn)
- Potency [4]: inactive
- Potency [1]: inactive
- Potency (CAOV3): inactive
- Potency (CASKI): inactive
- Potency (PA-1): inactive
- Potency (SKOV3): 22.4 µM (active)

Structure (SMILES): COc1cccc(NC[C@@H](O)Cn2c3ccc(Br)cc3c3cc(Br)ccc32)c1
- Potency [4]: 44.7 µM (active)
- Potency [5]: 8.49 µM (active)
- Potency [10]: inactive
- Potency (C33A): inactive
- Potency (CASKI): inactive

Structure (SMILES): O=C(Nc1ncc(SCCN2CCCC2)s1)C1(c2ccc(S(=O)(=O)C3CC3)cc2)CC1C1CCCCC1 (stereo not drawn)
- Potency [4]: inactive
- Potency [5]: 21.3 µM (active)
- Potency [10]: 19 µM (active)
- Potency [1]: inactive
- Potency (CASKI): inactive

Structure (SMILES): COC(=O)/C=C/C(=O)N(O)CCCCNCc1ccc(COC(=O)Nc2cccc3ccccc23)cc1
- Potency [3]: 13.1 µM (active)
- Potency [1]: inactive

Structure (SMILES): CCOc1cc(CNC2CCCC2)cc(Cl)c1OCc1ccc(Cl)cc1
- Potency [5]: 1.51 µM (active)
- Potency [10]: 19 µM (active)
- Potency (CAOV3): 22.4 µM (active)

Structure (SMILES): CC[C@]1(O)C[C@H]2CN(CCC3C(=Nc4ccccc43)[C@@](C(=O)OC)(c3cc4c(cc3OC)N(C)[C@H]3[C@@](O)(C(N)=O)[C@H](O)[C@]5(CC)C=CCN6CC[C@]43[C@@H]65)C2)C1 (stereo partly drawn)
- Potency (CAOV3): inactive
- Potency (CASKI): 0.199 µM (active)
- Potency (PA-1): 0.1 µM (active)

Structure (SMILES): CC1CCC2(NC1)OC1CC3C4CC=C5CC(O[C@@H]6O[C@H](CO)[C@@H](O[C@@H]7O[C@@H](C)[C@H](O)[C@@H](O)[C@H]7O)[C@H](O)[C@H]6O[C@@H]6O[C@@H](C)[C@H](O)[C@@H](O)[C@H]6O)CCC5(C)C4CCC3(C)C1C2C (stereo partly drawn)
- Potency [4]: inactive
- activity change, negative = cytotoxicity (CASKI): -25.1% [at 11.6 µM] (inactive)
